# GDH-TPI counter – inhibits GDH-TPI coupling enzymes, artifact for Mtb FBA screen | 360,000 compounds, 1.2% hits | inhibition, % at 4.8 µM | GDH-TPI coupled enzyme counterscreen, NADH absorbance | AID 588335; in the data active = inhibition above about 30%;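 note: 0% = DMSO wells and 100% = wells lacking the enzyme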
# Anthrax LF inh2 – anthrax lethal factor protease inhibition; multiplex microsphere protease cleavage assay, LF; inhibition, % at 10 µM; 360,000 compounds, 0.12% hits; AID 588501; note: plate controls were buffer without enzyme for full effect and enzyme alone for no effect
# Target sequence (P15917 whole entry, looked up): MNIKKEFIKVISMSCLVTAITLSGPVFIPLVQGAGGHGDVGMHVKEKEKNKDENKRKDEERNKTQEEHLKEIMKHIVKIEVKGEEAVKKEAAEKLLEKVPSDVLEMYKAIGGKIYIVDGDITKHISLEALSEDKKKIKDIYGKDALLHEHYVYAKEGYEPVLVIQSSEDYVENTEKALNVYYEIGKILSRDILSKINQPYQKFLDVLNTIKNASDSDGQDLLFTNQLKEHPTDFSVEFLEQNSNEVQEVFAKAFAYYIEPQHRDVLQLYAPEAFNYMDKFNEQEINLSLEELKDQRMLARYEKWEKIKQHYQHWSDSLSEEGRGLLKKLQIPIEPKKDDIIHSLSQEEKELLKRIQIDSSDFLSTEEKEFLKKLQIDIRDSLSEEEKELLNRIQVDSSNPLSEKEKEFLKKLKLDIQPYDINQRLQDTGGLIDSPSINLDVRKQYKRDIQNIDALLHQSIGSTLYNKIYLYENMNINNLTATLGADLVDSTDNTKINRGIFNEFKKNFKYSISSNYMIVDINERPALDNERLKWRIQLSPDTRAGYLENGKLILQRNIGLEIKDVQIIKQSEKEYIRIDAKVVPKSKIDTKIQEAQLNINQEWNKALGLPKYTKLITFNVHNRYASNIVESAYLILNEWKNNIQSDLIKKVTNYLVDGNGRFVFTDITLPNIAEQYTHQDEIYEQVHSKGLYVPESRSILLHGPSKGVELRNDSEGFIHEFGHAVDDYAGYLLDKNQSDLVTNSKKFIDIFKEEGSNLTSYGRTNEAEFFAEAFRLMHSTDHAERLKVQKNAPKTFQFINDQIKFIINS
# BoNT A protease – BoNT A light chain protease inhibition. 360,000 compounds, 0.17% hits. inhibition, % at 10 µM. multiplex microsphere protease substrate cleavage, flow cytometry; note: plate controls were buffer without enzyme for full effect and enzyme alone for no effect
# Autofluor counter – flagged as autofluorescent in microsphere protease counterscreen. compound autofluorescence counterscreen, microsphere flow cytometry; stronger effect = higher value. fluorescence intensity (no concentration beside the values). 360,000 compounds, 3.1% hits. AID 624483; in the data active = fluorescence intensity above about 16000; inconclusive = no clear call, values can overlap the other calls
# FBA Mtb inh – inhibitors of M. tuberculosis fructose-bisphosphate aldolase | AID 588726 | P9WQA3 | inhibition, % at 1 µM | 360,000 compounds, 2.3% hits | purified M. tuberculosis FBA, fluorescence read-out; in the data active = inhibition above about 27%;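 note: 0% = vehicle and 100% = reference inhibitor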
# BoNT-F LC inh – blocks Botulinum neurotoxin F light chain protease | Multiplex microsphere protease cleavage assay, flow cytometry | 360,000 compounds, 0.22% hits | inhibition, % at 10 µM; in the data active = inhibition above about 35%, passing the limit was not always enough; inconclusive = no clear call, values can overlap the other calls; note: plate controls were buffer without enzyme for full effect and enzyme alone for no effect
# Active calls of the source: *; ? = inconclusive; . = not tested or not shown; + = active, no number. Compounds with a hit are over-represented: about 6.6% of the library has one in this group of screens. Cut-off read from the data, not from the text of the source, unless noted: active = inhibition above about 30%; inconclusive = no clear call, values can overlap the other calls; inactive = below that.
SMILES,GDH-TPI counter,Anthrax LF inh2,BoNT A protease,Autofluor counter,FBA Mtb inh,BoNT-F LC inh
COc1ccc(NS(=O)(=O)c2cccc(C(=O)NNC(=O)c3ccc(NC(C)=O)cc3)c2)cc1,8,-2,4,?,-1,4
Nc1nc2ccc(Cl)cc2cc1C(=O)NCc1ccc(Oc2ccccc2)cc1,.,5,1,5114,.,-2
COCCNC(=O)/C(C#N)=C/c1c(N2CCN(c3ccccc3)CC2)nc2c(C)cccn2c1=O,7,3,-3,3935,25,-10
CC(=O)NCCCc1nc2ccccc2n1Cc1ccccc1F,3,-4,0,4306,-2,4
COCCCNc1nc2ccccc2nc1NS(=O)(=O)c1ccc(Cl)cc1,4,19,0,2921,1,-4
CCOc1ccc(C(=O)n2cc(C(=O)OC)c3ccccc32)cc1,10,-4,-4,3712,1,-19
CC1=C(C(=O)OCc2ccc(C)cc2)C(c2ccc(O)c([N+](=O)[O-])c2)NC(=O)N1 (stereo not drawn),0,1,-1,2506,-5,-4
NC(=S)N/N=C/c1ccccc1OCc1cccc(Cl)c1,41*,2,-1,2502,-1,-5
COc1ccccc1Cc1c(-c2ccc(Cl)cc2)nc2c(Cl)cc(C(F)(F)F)cn12,.,-4,1,7024,.,-2
O=C(CCCn1c(=S)[nH]c2ccsc2c1=O)NCc1ccco1,-2,-4,1,19127*,2,2
CSc1cccc(NC(=O)CSc2nnc(C)s2)c1,10,-2,0,16404*,-2,-3
N#Cc1c(-c2ccncc2)cc(-c2ccc(F)cc2)nc1N,17,4,0,2951,125*,13
Cc1ccc2c(c1)C(O)(CC(=O)/C=C/C=C/c1ccccc1)C(=O)N2 (stereo not drawn),38*,1,0,2439,-5,-4
COc1ccc(C(=O)NCC(=O)OCC(=O)N2N=C(c3ccc(Cl)cc3)CC2c2ccco2)cc1OC (stereo not drawn),6,-2,-1,3696,1,5
Cn1c2ccccc2c2nnc(SC3CCOC3=O)nc21 (stereo not drawn),10,0,0,23365*,0,0
COc1ccc(C)cc1-n1nnnc1SCC(=O)NC1CCCC1,7,.,.,.,2,.
O=C(CSc1nc(-c2ccccc2)cc(C(F)(F)F)n1)NCc1ccco1,2,4,-1,8486,-2,-5
COc1ccc(C2CC(C(F)(F)F)n3nc(C(=O)NCCN4CCOCC4)cc3N2)cc1 (stereo not drawn),13,-2,-1,17087*,-1,-4
Cc1sc(NC(=O)c2ccco2)c(C(c2ccncc2)N2CCOCC2)c1C (stereo not drawn),23,-2,3,18732*,0,2
NC(=O)[C@@H]1CCCN1Cc1c(C(=O)N2CCc3ccccc3C2)nc2ccc(Cl)cn12,0,0,2,5162,1,4
CC(C)CCC(C)N=Cc1c(O)n(Cc2ccccc2)c(=O)c2ccccc12 (stereo not drawn),10,-6,-1,2898,3,-6
Cc1cc(C)c(NN=c2c(=O)c3ccccc3c2=O)c(C)c1,-2,-3,-1,16485*,6,-1
O=C(O)C(Cc1c[nH]c2ccccc12)NS(=O)(=O)c1ccc(Cl)cc1 (stereo not drawn),2,3,-1,3672,-2,2
CC(C)C[C@H](NS(=O)(=O)c1ccc(Br)cc1)C(=O)O,-1,-2,3,22565*,-1,1
Cc1noc(C)c1CSCC(=O)N1CCN(c2ccc(F)cc2)CC1,6,-3,0,16984*,-1,-2
SMILES,GDH-TPI counter,Anthrax LF inh2,BoNT A protease,Autofluor counter,FBA Mtb inh,BoNT-F LC inh
CCOC(=O)c1c(C)n(C)c2ccc(OCC(O)Cn3nc(C)cc3C)cc12 (stereo not drawn),3,-5,0,16244*,0,-3
CN(C)c1oc(-c2cccs2)nc1C#N,30,3,0,4283,+,4
Cc1cc(/C=C(/C#N)C(=O)O)c(C)n1-c1cccc2ccccc12,41*,-4,4,3860,6,-10
CCOC(=O)c1[nH]c(C=O)c(C(=O)OCC)c1C,8,2,0,3441,3,-4
COc1ccc(S(=O)(=O)Nc2ccc3c(c2)C(=O)N([C@H](C)CO)C[C@H](C)[C@@H](CN(C)C(=O)Nc2ccc(F)cc2)OCCCC[C@H](C)O3)cc1,3,3,0,2920,2,-3
COC1=CC(=O)[C@@]2([C@@H]1O)[C@@H](Cl)C[C@]13C(OC)=C(OC)C(=O)C[C@]21CCN3C,9,-9,-1,3417,-1,-2
O=C(N/N=C/c1cccnc1)c1ccc2c(c1)OCCO2,2,-1,0,2319,1,1
O=C(CCc1nc2ccccc2s1)N1CCN(c2ccccc2)CC1,-1,-6,0,3880,-1,-2
Cc1cc(Cl)ccc1OCC(=O)N(Cc1ccco1)C1CCS(=O)(=O)C1 (stereo not drawn),-11,8,0,4094,0,?
Cc1ccc(C(=O)N/C(=C\c2cn(C)c3ccccc23)C(=O)NCCCn2ccnc2)cc1,14,1,-1,6204,-1,3
Cc1cccc(NC(=S)NNC(=O)CCn2nc(C)c([N+](=O)[O-])c2C)c1,21,-1,2,15439,1,2
Cc1cccc2cc(-c3nc4ccc(C(=O)O)cc4[nH]3)c(=O)oc12,31*,-4,-2,3479,34*,18
CCn1c(-c2ccc[nH]c2=O)nc2ccccc21,4,2,-3,3948,134*,0
COc1ccc(S(=O)(=O)N2CCC(C(=O)NCC3CCCO3)CC2)cc1 (stereo not drawn),4,0,6,20959*,5,5
Cc1cccc(N=c2oc3cc(O)ccc3cc2C(N)=O)c1,8,-2,1,4092,+,-16
O=C(O)c1ccc(/C=N/Nc2ccc(C(F)(F)F)cn2)cc1,38*,-15,-2,4457,0,-3
CCCn1c(CCNC(=O)c2cccs2)nc2ccccc21,6,2,1,6074,-3,2
CCCCC1(C)OC(=O)C(=Cc2ccc(N(C)C)cc2)C(=O)O1 (stereo not drawn),40*,2,0,3295,-3,6
Cc1c(C(=O)Nc2ccc3c(c2)OCCO3)sc2ncnc(N3CCCCC3C)c12 (stereo not drawn),31*,-2,1,3998,1,-2
Cc1ccc(-n2nnnc2SCn2nnc3ccccc3c2=O)c(C)c1,7,-5,3,15237,1,1
C=CCN1C(=O)C2(c3ccccc31)C1CCCC=C1C(C#N)=C(N)C2(C#N)C#N (stereo not drawn),31*,0,0,9585,-2,3
O=S(=O)(c1ccc(F)cc1)N1CCC(N2CCCCCC2)CC1,-1,-4,0,16305*,2,-1
O=C1C2C3C=CC(C3)C2C(=O)N1CN(Cc1ccccc1)CN1C(=O)C2C3C=CC(C3)C2C1=O (stereo not drawn),16,-1,-1,16805*,-2,-2
COc1ccc(OC)c(C2=Nn3c(nnc3-c3cccc(OC(C)C)c3)SC2)c1,10,-15,-1,16655*,-2,-5
CCOc1ccccc1CN1C(=O)C2(OCCO2)c2ccccc21,-3,6,0,3606,1,?
CC1CCCC(NC(=O)c2cccc(S(=O)(=O)N3CCCCC3)c2)C1C (stereo not drawn),-1,5,0,5082,4,-1

# Bioassay records from PubChem BioAssay.
